# In PubChem BioAssay AID1117362 (Southern Research Institute, 2015):
# Among all 3,600 compounds or so, about 100 (2.8%) were called active.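 The calls were made as follows: active = inhibition above 30% at one or more concentrations, seen consistently on every test date; inconclusive = results that disagree between repeat test dates; inactive = the rest.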 Not all results are given here.
# Experiment: biotin-GST/anti-GST TR-FRET signal inhibitors, dose response, artefact control for Vif-APOBEC3G degradation inhibitor project, biochemical (AID 1117362);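 also: biotinylated GST protein used in place of GST-Vif 1-94 and biotin-A3G peptide; detects fluorescence quenchers or blockers of GST binding to anti-GST antibody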
# Details: TR-FRET counter screen; series mostly up to 100 µM; inhibition: at the top concentration
row,SMILES,inhibition
1,COc1ccccc1C1C=C(c2ccc(C)cc2)Nc2nnnn21 (stereo not drawn),-0.76% (inactive)
2,O=C(Cc1ccccc1)NC(Nc1ccccc1)C(Cl)(Cl)Cl (stereo not drawn),-1.08% (inactive)
3,O=C(c1cc2n(n1)C(C(F)(F)F)CC(c1ccco1)N2)N1CCc2ccccc2C1 (stereo not drawn),-4.85% (inactive)
4,O=C1C2C3CCCC3=C3CCCC3C2C(=O)N1c1ccccc1 (stereo not drawn),5.45% (inactive)
5,CC(=O)OC1COC(n2ccc3ccccc32)C(OC(C)=O)C1OC(C)=O (stereo not drawn),2.58% (inactive)
6,O=C(O)/C=C/C(=O)Nc1cccnc1,0.54% (inactive)
7,CCOC(=O)c1cnn2c(N)c(C#N)nnc12,6.25% (inactive)
8,COc1ccc(-c2nc3oc4cc(OC)ccc4c(=O)c3c(=O)n2Cc2ccco2)cc1,-0.8% (inactive)
9,CCOC(=O)N1CCN(C(=O)c2ccc3c(SCC(=O)O)c4c(nc3c2)CCC4)CC1,6.29% (inactive)
10,O=C(O)c1ccc(Cl)c2c1C1C=CCC1C(c1ccccn1)N2 (stereo not drawn),8.39% (inactive)
11,COC(=O)C1=C(C)NC(=O)/C1=C\c1cccs1,-11.6% (inactive)
12,CC(C)c1ccc(/C=C/C(=O)N2CCc3ccccc3C2)cc1,-2.23% (inactive)
13,CC1(c2ccc3noc(-c4ccccc4)c3c2)OCCO1,2.44% (inactive)
14,O=C(O)Cc1ccc(N=Nc2c(O)c(C(=O)O)cc3ccccc23)cc1,-2.75% (inactive)
15,CSc1nc(N(CCO)CCO)c2sc3nc(-c4ccco4)c4c(c3c2n1)CCC4,1.7% (inactive)
16,COc1ccc(-c2ccc(C#N)c(SCC(=O)Nc3sc4c(c3C#N)CCC4)n2)cc1OC,2.31% (inactive)
17,COc1ccccc1NC(=O)CSc1nnc(Cc2cc(=O)[nH]c(=O)[nH]2)n1-c1ccccc1,4.67% (inactive)
18,Cc1noc(/C=C/c2ccco2)c1S(=O)(=O)N1CCC(C(=O)N2c3ccccc3CC2C)CC1 (stereo not drawn),-2.34% (inactive)
19,Cc1ccc(N(CC(=O)NCCSCc2ccco2)S(=O)(=O)c2ccc(F)cc2)cc1,1.13% (inactive)
20,Cn1nc(-c2ccc(Cl)cc2)c2cc(C(=O)N3CCN(c4ccccc4)CC3)sc21,-21.1% (inactive)
21,O=C(CCCCCN1C(=O)CCC1=O)Nc1ccc(Cl)c(C(F)(F)F)c1,3.39% (inactive)
22,COc1ccc(OC)c(C2C(C(=O)Nc3ccc(F)cc3)=C(C)Nc3nc(CCCO)nn32)c1 (stereo not drawn),-2.07% (inactive)
23,CCOc1ccc(-n2c(Cc3cc(=O)[nH]c(=O)[nH]3)nnc2SCC(N)=O)cc1,1.18% (inactive)

row,SMILES,inhibition
1,COC(=O)CSc1nnc(CNC(=O)Cc2ccccc2)n1C,-1.09% (inactive)
2,O/N=C1\CCC\C1=C/c1ccco1,1.01% (inactive)
3,CC1CCCN(C(=O)CN2CCN(C(=O)c3ccco3)CC2)C1 (stereo not drawn),-3.6% (inactive)
4,O=C(COC(=O)/C=C/c1ccco1)Nc1ncc(C(F)(F)F)cc1Cl,-4.53% (inactive)
5,CC(=O)C1=C(C)NC(C)=C(C(C)=O)C1c1cccs1,0.1% (inactive)
6,CCc1ccc2nc(N3CCN(C)CC3)c(C#N)cc2c1,4.9% (inactive)
7,COc1ccccc1/C=C(/CC(=O)NCc1ccccc1)c1nc2ccccc2s1,0.36% (inactive)
8,Cc1onc(-c2c(F)cccc2Cl)c1C(=O)Nc1nnc(C2CC2)s1,16.8% (inactive)
9,O=C(COC(=O)c1c2c(nc3ccccc13)/C(=C\c1ccco1)CC2)NC1CCCC1,7.73% (inactive)
10,CCOc1cc(N2CCOCC2)c(OCC)cc1NS(=O)(=O)c1ccc(Cl)s1,9.78% (inactive)
11,Cc1nc2ncccn2c1-c1csc(NCc2ccco2)n1,28.8% (inactive)
12,Cc1cc(C)nc(N/N=C/C2=C(N3CCOCC3)C(=C\c3ccc(Cl)cc3)/CC2)n1,-0.34% (inactive)
13,COCc1cc(C)nc(NCCO)c1C#N,0.98% (inactive)
14,COCCCNC(=O)/C(C#N)=C/c1ccc(OCC(=O)O)c(OC)c1,5.26% (inactive)
15,c1ccc2c(c1)CCCN2Cc1nnc2n1CCCCC2,18% (inactive)
16,CCOC(=O)C1=C(c2ccccc2)N=c2s/c(=C\c3ccco3)c(=O)n2C1c1cccs1 (stereo not drawn),0.16% (inactive)
17,COc1ccc(CCNC(=O)CN2CCCc3ccccc32)cc1OC,18.5% (inactive)
18,COc1ccc2ccccc2c1C1CC(=O)N2CN(Cc3ccco3)CSC2=C1C#N (stereo not drawn),4.69% (inactive)
19,CC(=O)Nc1ccc(S(=O)(=O)NCCSCc2ccco2)cc1,-6.34% (inactive)
20,CCOC(=O)c1sc2nc(CC(=O)OC)nc(NCc3ccco3)c2c1C,6.59% (inactive)
21,O=C1NC(=S)N/C1=C/c1ccc(-c2c(Br)cc([N+](=O)[O-])cc2Br)o1,11.7% (inactive)
22,COC(=O)C1=C(N)OC2=C(C(=O)CCC2)C1c1cccs1 (stereo not drawn),0.5% (inactive)
23,Cc1ccc(C(=O)Nc2ccc(O)c(C(=O)O)c2)o1,3.82% (inactive)

row,SMILES,inhibition
1,CCOC(=O)c1cc2cc(F)ccc2nc1C,-1.31% (inactive)
2,Cc1ccccc1NC(=O)c1c(C)[nH]c(=S)c(C#N)c1-c1ccco1,-2.56% (inactive)
3,Cc1nc2cc(N=NC3=C(O)CCCC3=O)ccc2s1,26.2% (inactive)
4,CCOC(=O)Cn1nnnc1C(C(C)C)N(Cc1cc2c(C)cc(C)cc2[nH]c1=O)C1CCCC1 (stereo not drawn),2.05% (inactive)
5,CNc1c(C(=O)O)ccc2c1C(=O)c1ccccc1C2=O,-29.9% (inactive)
6,COC(=O)c1ccc(C)c(NC(=O)CCSc2ccccc2)c1,4.21% (inactive)
7,COC(=O)COc1ccc(S(=O)(=O)Nc2cc(OC)ccc2OC)cc1,5.91% (inactive)
8,Cc1cc(S(=O)(=O)N(Cc2ccccn2)Cc2ccco2)ccc1-n1cnnn1,4.56% (inactive)
9,CCOc1ccc(-n2c(Cc3cc(=O)[nH]c(=O)[nH]3)nnc2SCC(=O)NC2CCCC2)cc1,0.17% (inactive)
10,CCC(=O)N1N=C(c2ccc(NS(C)(=O)=O)cc2)CC1c1ccc(C)cc1 (stereo not drawn),1.76% (inactive)
11,O=C(NC1CCCC1)C(c1ccco1)N(Cc1ccccc1)C(=O)c1csnn1 (stereo not drawn),-2.57% (inactive)
12,C=CC(=O)N1C/C(=C/c2ccc(F)cc2)C(=O)/C(=C\c2ccc(F)cc2)C1,0.46% (inactive)
13,O=S(=O)(Nc1nccs1)c1ccc(Nc2nnc(-c3ccccc3)c3ccccc23)cc1,-2.36% (inactive)
14,c1cncc(-c2csc(NCc3ccco3)n2)c1,3.94% (inactive)
15,Cc1ccc(-n2c(C)cc(C(=O)OCC(=O)N(CC(C)C)C3CCS(=O)(=O)C3)c2C)cc1 (stereo not drawn),3.83% (inactive)
16,Cc1ccc(C)c(-n2c(Cc3cc(=O)[nH]c(=O)[nH]3)nnc2SC(C)C)c1,3.25% (inactive)
17,COc1cc(CC(=O)OCC(=O)Nc2cccc([N+](=O)[O-])c2)cc(OC)c1OC,5.53% (inactive)
18,CCOC(=O)c1c(C)oc2c1c(C=NCc1ccccn1)c(O)c1ccccc12,21.7% (inactive)
19,CCOC(=O)C1CCN(C(c2cccs2)c2sc3nc(C)nn3c2O)CC1 (stereo not drawn),-0.51% (inactive)
20,O=C(c1ccco1)N1CCN(C(c2ccccn2)c2nnnn2C2CCCC2)CC1 (stereo not drawn),5.15% (inactive)
21,CC(=C/c1ccco1)/C=N/NC(=O)Cc1cccn1C,1.17% (inactive)
22,CCCCn1c(=NC(=O)c2cccnc2)c(C#N)cc2c(=O)n3cccc(C)c3nc21,11.7% (inactive)
